Results reported in PubChem BioAssay AID493175 (National Center for Advancing Translational Sciences (NCATS), 2011).
Inconclusive results are not listed. Unmarked numbers belong to inactive results. Calls come from the whole dose curve; as a rule, active = well fitted curve in the direction sought with a large enough effect; inconclusive = small, poorly fitted or top-dose-only effect, or another doubt; inactive = no such curve, though single readings can be large or run the other way.

Biological target: Luciferin 4-monooxygenase (Photinus pyralis) (UniProt P08659)
Sequence (P08659 whole entry, looked up): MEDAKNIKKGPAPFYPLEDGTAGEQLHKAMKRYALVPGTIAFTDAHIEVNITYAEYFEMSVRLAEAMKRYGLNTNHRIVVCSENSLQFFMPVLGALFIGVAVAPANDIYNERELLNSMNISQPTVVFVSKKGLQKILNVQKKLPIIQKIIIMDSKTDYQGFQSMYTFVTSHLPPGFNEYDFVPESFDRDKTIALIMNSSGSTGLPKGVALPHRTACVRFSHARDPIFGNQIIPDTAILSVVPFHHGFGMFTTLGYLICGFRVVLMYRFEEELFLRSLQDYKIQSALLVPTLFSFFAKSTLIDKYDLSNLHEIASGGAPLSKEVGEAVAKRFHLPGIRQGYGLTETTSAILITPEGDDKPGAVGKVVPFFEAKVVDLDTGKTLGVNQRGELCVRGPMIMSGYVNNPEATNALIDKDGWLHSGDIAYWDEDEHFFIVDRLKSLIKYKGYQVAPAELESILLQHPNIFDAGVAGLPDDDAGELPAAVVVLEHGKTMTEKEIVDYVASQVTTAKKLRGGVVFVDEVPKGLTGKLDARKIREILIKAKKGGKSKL
Test: miR-21 counterscreen using purified firefly luciferase
Conditions: purified P. pyralis luciferase, luminescence; series mostly up to 57.5 µM; activity change, negative = inhibition: at the top concentration
Description: MLPCN Grant: 1 R21 NS059478-01 Assay Provider: Qihong Huang, The Wistar Institute NCGC Assay Overview: MicroRNAs (miRNAs) are endogenously encoded small (~20-25 nucleotides), nonprotein-coding RNAs that are involved in post-transcriptional repression of target messenger RNAs (mRNAs) (Le and Hannon, 2004). Estimated to be involved in the regulation of 30% of all protein-coding mRNAs (Filipowicz et al., 2008), miRNAs play a significant role in many biological processes including cellular differentiation and tissue development (Ghildiyal and Zamore, 2009). […] Compounds active in the miR-21 FLuc assay were clustered using Leadscope and active chemical series were prioritized based on chemical properties, potential for medicinal chemistry optimization, and SAR. Within each chemical series, representative compounds were re-acquired to test for activity in a secondary assay based on the quality of their CRC, efficacy, and potency. This secondary assay to determine if compounds active in the miR-21 FLuc assay were just luciferase inhibitors. Compounds found active in both the miR-21 FLuc and purified FLuc assays are considered as false positives. Keywords: NIH Roadmap, MLPCN, MLSMR, qHTS, miR-21, firefly luciferase, FLuc, miRNA.
NCGC Assay Protocol Summary: Reagents: 50mM Tris acetate, pH 7.5; 10mM Mg acetate; 10uM D-luciferin (Sigma #L9504); 10uM ATP; 0.01% Tween-20; 0.05% BSA; 10nM P. pyralis luciferase (Sigma #L9506) Control compounds used were two known firefly luciferase inhibitors (compounds (2) and (5) in Auld et al., 2010), and DMSO. Assay Summary: Three microliters containing firefly luciferase substrates in buffer (final concentrations: 50mM Tris acetate, pH 7.5, 10mM Mg acetate, 0.01% Tween-20, 0.05% BSA, 10uM D-luciferin, and 10uM ATP) are dispensed into each well of a Greiner white, solid-bottom 1536-well format plate using a flying reagent dispenser (FRD). These assay plates were then treated with 23nL of compound or DMSO using a Kalypsys pin tool, which allows for delivery of a 6-point interplate titration of each compound to the assay plate (quantitative HTS), with a final compound concentrations ranging from approximately 60 µM to 7pM. One microliter of firefly luciferase in […] Tris-acetate buffer was then delivered by FRD to each well for a final enzyme concentration of 10nM. Luciferase activity was then measured using a ViewLux CCD imager (PerkinElmer), with an average exposure time of 2-30 seconds (2X binning, medium/high gain).

SMILES | activity change, negative = inhibition
CCCCN1C(C(=O)c2ccccc2)=C(OC(C)=O)c2ccccc2S1(=O)=O | -17%
CCCCOc1ccccc1CC1C(=O)Nc2ccc(Br)cc21 (centres undefined) | -3.67%
Cc1nnc(SCc2nc(N)nc(Nc3ccccc3)n2)s1 | -25.9%
NC(=O)c1ccccc1NC(=O)c1ccc(-c2ccc(Br)cc2)o1 | 0.577%
O=C(Nc1nnc(S(=O)(=O)N2CCCC2)s1)c1ccc(F)cc1 | -3.57%
Cc1ccc(CNc2nc(-c3ccco3)nn2S(C)(=O)=O)cc1 | 1.57%
O=C(CSc1nnc(-c2ccc(O)cc2)o1)Nc1ccccc1Br | 4.86%
CCC(=O)n1nc(-c2cccnc2)nc1NCc1ccc(F)cc1 | -1.65%
Cc1ccc(C(=O)Nc2ccc3c(c2)N(C)C(=O)c2ccccc2S3)cc1F | 1.83%
COc1ccc(-n2nnc(-c3nc(-c4cccs4)no3)c2N)cc1OC | -9.69%
COc1ccc(OCC(=O)Nc2cc(-c3nc4ccccc4s3)ccc2C)cc1 | -18.9%
CC(C)C(=O)Nc1nc2c(s1)CC(C(C)(C)C)CC2 (centres undefined) | -17.6%
CS(=O)(=O)c1ncc(Cl)c(C(=O)N2CCN(c3cccc(Cl)c3)CC2)n1 | -18.8%
COc1ccccc1CNC(=O)CCC1N=C2c3ccccc3N=C(SCc3cccc(Cl)c3)N2C1=O (centres undefined) | -1.95%
CC(C)S(=O)(=O)c1oc(-c2ccc(F)cc2)nc1S(=O)(=O)c1ccc(F)cc1 | -2.87%
COc1cccc(C(=O)Nc2ccc3nc(N4CCN(c5ncccn5)CC4)cc(C)c3c2)c1OC | -18.1%
O=C(CSc1nnc(-c2ccccn2)o1)Nc1cccc(Cl)c1 | -13.8%
COc1ccc(NC(=O)CSc2nnc(-c3cccs3)o2)cc1 | -0.0404%
CC(C)S(=O)(=O)c1oc(-c2cccs2)nc1S(=O)(=O)c1ccc(F)cc1 | -14.5%
COc1ccc(Nc2cc(C(=O)NCCCN3CCN(c4ccc(OC)cc4)CC3)c3ccccc3n2)cc1 | -6.17%

SMILES | activity change, negative = inhibition
O=C(CSc1nnc(-c2ccc(C(F)(F)F)cn2)o1)Nc1cccc(Cl)c1 | -0.604%
Cc1cc(C)n2c(SCc3ccccc3Cl)nnc2n1 | -9.49%
CCCn1c(=O)c2sccc2n2c(CCCC(=O)Nc3ccc(Oc4ccc(Cl)cc4)cc3)nnc12 | -2.62%
Cc1ccc(-c2csc(NC(=O)CSc3nc4ccccc4o3)n2)cc1 | 0.587%
Cc1ccc(-n2nnc(-c3nsc(NC(=O)c4ccccc4)n3)c2C)cc1 | -7.45%
CCc1nonc1NC(=O)c1oc2cc(C)c(C)cc2c1C | 3.62%
Cc1cc(C)c2c(N)c(C(=O)Nc3ccccc3F)sc2n1 | -19.7%
O=C(CSc1nnc(-c2ccc(Cl)cc2)o1)Nc1ccc(F)cc1 | -3.58%
CC1=C(c2ccc(C)c(C)c2)S(=O)(=O)N=C1N1CCC(C(=O)NCCc2ccc(Cl)cc2)CC1 | 9.77%
Cc1ccc2c(C)c(C(=O)N(C)C(C)c3ccncn3)oc2c1C (centres undefined) | 2.25%
Cc1cccc(N2CCN(c3ncnc4onc(C)c34)CC2C)c1 (centres undefined) | -2.15%
CCS(=O)(=O)c1ncc(Cl)c(C(=O)Nc2ccc(S(=O)(=O)N(C)c3ccccc3)cc2)n1 | -19.5%
Fc1ccccc1CSc1nnc(-c2cnccn2)n1Cc1ccco1 | -4.71%
COc1ccc(-c2csc(NC(=O)COC(=O)c3ccc(Br)o3)n2)cc1 | 0.739%
Cc1ccc(NC(=O)Cn2nnc(-c3nc(-c4ccc(Cl)cc4)no3)c2N)cc1C | 1.35%
Cc1cc(Nc2cccc(C(F)(F)F)c2)nc2ccc(NC(=O)c3cccnc3)cc12 | 1.05%
C/C(=N\NC(=O)c1cccs1)c1ccncc1 | -17.6%
COc1cccc(-n2nnc(-c3nc(-c4cccs4)no3)c2N)c1 | -9.44%
COc1ccccc1NC(=O)C/C(C)=N/NC(=O)c1ccccn1 | -2.29%
